Holding throughout (assay): NCI-60 one-dose screen, 48 h (100 = growth as untreated, 0 = no growth, -100 = all killed)
Common to all, as to settings: 10 µM

For assay [1], the system named is NCI-H23 lung.
Assay [2] has as its system NCI-H226 lung.
Assay [3] concerns NCI-H322M lung.
The subject of assay [4] is NCI-H460 lung.
Assay [5] has as its system HOP-92 NSCLC.
For assay [6], the system named is NCI-H522 lung.
The test system of assay [7] is A549/ATCC NSCLC.
Assay [8] has as its system 786-0 renal.
The subject of assay [9] is COLO 205 colon.

This is part of a sample that, as a whole, favours compounds with a hit. Of some 83,000 tested, about 20% had one in any assay.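 Each cell line was grown in a 96-well plate and treated with one concentration of compound for 48 hours. Values below 10 were considered active.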 Unmarked numbers belong to inactive results. Active and inactive are the calls of the source.

On to `COc1ccc(-c2oncc2-c2cc(OC)c3c(c2)OCO3)cc1`, for which the growth in [1] is 47.7%; in [2] it was 77.5%; in [3], 39%; in assay [4], 11.5%; in assay [5] it was -3.69% (active); in [6], 3.28% (active). For the same compound, the growth in [7] is 27.7%; in [8], 36.6%; in [9], 15%.

`COc1cc(N=C2C(=O)N(Cc3ccccc3)c3ccccc32)cc(OC)c1OC`: the growth is 89.9% in [1]; 88.3% in assay [2]; 108% in [3]; 103% in assay [4]; 35.6% in assay [5]; 75% in [6]. For the same compound, the growth in [7] was 103%; in assay [8] it was 103%; in assay [9], 114%.

Turning to `COc1ccc(S(=O)(=O)Nc2ccc(OCc3nnc(-c4ccc(Cl)cc4)o3)c(F)c2)cc1`, the growth in assay [1] was 43.4%; in assay [2], 59.8%; in assay [3] it was 80.2%; in assay [4] it was 59.4%; in assay [6] it was 43.4%; in assay [7], 47.4%. Further, the values for the growth in assay [8] and in assay [9] were 67.8% and 89.2%, respectively.

As for `COc1ccc(C2=Cc3ccc(OC(C)=O)cc3OC2)cc1`, the growth was 95.9% in assay [1]; 91.1% in [2]; 92.3% in assay [3]; 103% in assay [4]; 91.8% in assay [5]; 88.3% in assay [7]. Also, the values for the growth in assay [8] and in assay [9] were 100% and 110%, respectively.

Consider `CCCCCCCCCCN=C(c1ccc(N(C)C)cc1)c1ccc(N(C)C)cc1`, for which the growth was 27.8% in assay [1]; 57.6% in [2]; 44.6% in assay [3]; 12.1% in assay [4]; 47.9% in [5]; 2.43% (active) in [6]. Further, the values for the growth in assay [7] and in [8] were 30.5% and 48.8%, respectively.

In the case of `N#Cc1cnc2ccc(NCc3cnc[nH]3)cc2c1Nc1ccc(F)c(Cl)c1`, the growth in [1] was 78.8%; in [2] it was 88.2%; in assay [3] it was 1.96% (active); in [4], 62.5%; in [5] it was 51.9%; in [6], 10.2%. Besides, the growth in assay [7] is 70.9%; in [8], 65.7%.

For the compound `Cc1noc(C)c1-c1ccc2nc(NC(=O)[C@H]3CCN(C#N)C3)cn2c1`, the growth in [1] was 76.1%; in [2], 91.1%; in [3], 99.3%; in assay [4], 98.7%; in assay [5], 67.3%; in assay [6], 25.2%. The growth in [7] is 94.6%; in assay [8], 78.6%; in [9], 82.6%.

For the compound `CC1(CO)CCCC12OCCO2` (configuration not stated), the growth in [1] was 106%; in assay [2], 99.7%; in [3], 107%; in assay [4], 105%; in assay [5] it was 120%; in assay [6], 93%. Also, the growth is 101% in assay [7], 102% in assay [8] and 114% in assay [9].

For `COc1cc(CSc2nc3ccc(C)cc3c(=O)n2Cc2ccccc2)cc(OC)c1OC`, the growth in [1] is 21.3%; in assay [2], 47.3%; in assay [3], 46.2%; in assay [4], 17.7%; in assay [5], 56.6%; in assay [6], -14.5% (active). For the same compound, the growth in [7] is 40%; in assay [8], 46.8%; in assay [9], -18.7% (active).

For `CN(C)CCCN1c2ccccc2Sc2ccc(C(F)(F)F)cc21`, the growth in [1] was 47%; in [2], 54.7%; in assay [3] it was 37.1%; in assay [4], 13.8%; in [5], -9.96% (active); in assay [6], -15.2% (active). Moreover, the results for the growth in assay [7], in [8] and in [9] were 53.3%, 9.65% (active) and -77.8% (active), respectively.

`COc1cc(Cl)cc(-c2nn(-c3cccc(NC(=O)Nc4cccc(C(F)(F)F)c4)c3)cc2-c2ccncc2)c1`: the growth in [1] is -5.1% (active); in assay [2], 3.94% (active); in [3], 26.2%; in assay [4], -6.11% (active); in assay [5] it was -27.3% (active); in assay [6] it was -18.6% (active). Further, the figures for the growth in assay [7], in [8] and in assay [9] were 8.08% (active), 13.2% and -31.2% (active), respectively.

As to `COc1ccc(-c2n/c(=C\c3c(O)[nH]c4ccccc34)cc3c2=Nc2ccccc2-3)cc1`, the growth was 33.8% in assay [1]; 59.7% in [2]; 96% in assay [3]; 9.63% (active) in assay [4]; 42.1% in assay [5]; 63.1% in assay [6]. Besides, the growth is 37.4% in assay [7], -31.3% (active) in assay [8] and 35.9% in assay [9].

For `O=C/C=C/c1ccc([N+](=O)[O-])cc1Cl`, the growth was 94% in assay [1]; 108% in assay [2]; 89.1% in assay [3]; 112% in [4]; 89.5% in assay [6]; 98.7% in assay [7]. Also, in assay [8], the growth was 105%.

In the case of `COc1ccc2nc(/C=C/c3ccc(N(C)C)cc3)sc2c1`, the growth in assay [1] is 89.5%; in assay [2] it was 99.5%; in [3], 99.6%; in assay [4] it was 110%; in assay [7] it was 105%; in assay [8], 93%. For the same compound, the growth in assay [9] was 145%.

For `CCc1ccc(-c2nnc(COc3ccc(-c4nc5cc(Cl)c(Cl)cc5[nH]4)cc3OC)o2)cc1`, the growth in [1] was 67.8%; in assay [2] it was 103%; in [3], 83.6%; in assay [4], 24.5%; in assay [5], 72.2%; in [6], 82.8%. Also, the growth was 39.3% in assay [7], 77.1% in assay [8] and 57.1% in [9].

Values taken from PubChem BioAssay (NCI).
